Experimental data from paper PMC7862700, “An all-to-all approach to the identification of sequence-specific readers for epigenetic DNA modifications on cytosine”.

Assays:
Assay in all cases: DAPPL (digital affinity profiling via proximity ligation, sequencing); 10 mM Tris-HCl pH 7.5, 50 mM NaCl, 1 mM DTT, 4% glycerol, room temperature, 30 min; GST-TFs on glutathione beads, 16-mer random dsDNA library, 0.1% formaldehyde crosslink after washing; high values mean tight binding
FEV = biological target: T1, FEV (Homo sapiens, UniProt Q99581 1-238); conditions: protein: recombinant; tags: N-terminal GST; dsDNA, one strand shown
T1 sequence: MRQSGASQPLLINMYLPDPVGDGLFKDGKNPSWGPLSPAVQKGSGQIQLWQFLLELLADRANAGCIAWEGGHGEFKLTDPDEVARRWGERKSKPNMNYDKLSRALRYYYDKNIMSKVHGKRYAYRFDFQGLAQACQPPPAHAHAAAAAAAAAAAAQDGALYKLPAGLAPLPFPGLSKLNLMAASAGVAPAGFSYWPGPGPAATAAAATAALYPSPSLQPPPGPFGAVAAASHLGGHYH
Method in brief: (§1)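 A tag-only sample was pooled with DNA-barcoded human transcription factors that had been expressed in yeast as GST fusions and captured on glutathione beads. The pools were incubated for 30 min at room temperature with 200 nmole of a random double-stranded 16-mer DNA library in Tris/NaCl/DTT/glycerol buffer, then washed, crosslinked with 0.1% formaldehyde, proximity-ligated (BsaI/T4 ligase, 1 h, 37 °C), PCR-amplified and sequenced on an Illumina NextSeq500. Binding signal is each hexamer's read frequency for a factor divided by its frequency for the tag-only sample.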

ETV5 = ETV5 (Homo sapiens, UniProt P41161 1-510); conditions: protein: recombinant; tags: N-terminal GST; dsDNA, one strand shown
Chain of ETV5 (P41161 whole entry): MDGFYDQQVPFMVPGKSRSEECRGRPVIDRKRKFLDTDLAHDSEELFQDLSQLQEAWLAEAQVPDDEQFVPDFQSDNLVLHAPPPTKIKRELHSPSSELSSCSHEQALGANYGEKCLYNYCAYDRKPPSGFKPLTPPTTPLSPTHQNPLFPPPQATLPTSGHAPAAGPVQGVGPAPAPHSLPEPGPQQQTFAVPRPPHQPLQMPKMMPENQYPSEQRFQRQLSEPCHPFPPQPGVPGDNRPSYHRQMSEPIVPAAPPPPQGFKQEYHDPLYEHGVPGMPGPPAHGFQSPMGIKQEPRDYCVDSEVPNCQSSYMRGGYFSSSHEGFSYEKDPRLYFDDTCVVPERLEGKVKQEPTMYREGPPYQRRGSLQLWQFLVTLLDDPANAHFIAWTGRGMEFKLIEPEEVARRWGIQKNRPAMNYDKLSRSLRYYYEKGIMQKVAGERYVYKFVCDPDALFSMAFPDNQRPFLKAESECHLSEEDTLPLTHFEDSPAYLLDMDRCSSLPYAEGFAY
Method in brief: as §1

HSF1 = HSF1 (Homo sapiens, UniProt Q00613 1-529); conditions: protein: recombinant; tags: N-terminal GST; chain copies: 3; dsDNA, one strand shown
Chain of HSF1 (Q00613 whole entry): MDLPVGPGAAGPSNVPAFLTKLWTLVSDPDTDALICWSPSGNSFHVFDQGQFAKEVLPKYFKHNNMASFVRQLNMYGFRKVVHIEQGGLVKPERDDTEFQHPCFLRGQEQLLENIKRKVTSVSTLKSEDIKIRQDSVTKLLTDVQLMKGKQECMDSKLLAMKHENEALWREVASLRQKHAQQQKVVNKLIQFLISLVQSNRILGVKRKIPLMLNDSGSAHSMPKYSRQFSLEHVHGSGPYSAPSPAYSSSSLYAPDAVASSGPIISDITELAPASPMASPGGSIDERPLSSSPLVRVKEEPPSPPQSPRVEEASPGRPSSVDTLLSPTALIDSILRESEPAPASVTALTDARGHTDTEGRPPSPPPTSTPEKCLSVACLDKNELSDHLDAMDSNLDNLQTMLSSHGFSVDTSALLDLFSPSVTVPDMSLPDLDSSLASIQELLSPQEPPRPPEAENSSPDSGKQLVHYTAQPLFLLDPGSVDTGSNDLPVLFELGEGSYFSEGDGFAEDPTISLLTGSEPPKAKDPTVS
Method in brief: as §1

SPIC = biological target: T2, SPIC (Homo sapiens, UniProt Q8N5J4 1-248); conditions: protein: recombinant; tags: N-terminal GST; dsDNA, one strand shown
T2 sequence: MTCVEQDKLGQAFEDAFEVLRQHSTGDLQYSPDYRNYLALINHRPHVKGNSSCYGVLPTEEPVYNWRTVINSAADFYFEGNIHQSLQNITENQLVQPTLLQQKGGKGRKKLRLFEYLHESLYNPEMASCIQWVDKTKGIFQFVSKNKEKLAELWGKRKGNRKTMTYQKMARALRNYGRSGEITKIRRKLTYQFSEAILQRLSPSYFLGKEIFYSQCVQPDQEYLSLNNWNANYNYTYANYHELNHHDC
Method in brief: as §1

ELF4 = ELF4 (Homo sapiens, UniProt Q99607 1-663); conditions: protein: recombinant; tags: N-terminal GST; dsDNA, one strand shown
Chain of ELF4 (Q99607 whole entry): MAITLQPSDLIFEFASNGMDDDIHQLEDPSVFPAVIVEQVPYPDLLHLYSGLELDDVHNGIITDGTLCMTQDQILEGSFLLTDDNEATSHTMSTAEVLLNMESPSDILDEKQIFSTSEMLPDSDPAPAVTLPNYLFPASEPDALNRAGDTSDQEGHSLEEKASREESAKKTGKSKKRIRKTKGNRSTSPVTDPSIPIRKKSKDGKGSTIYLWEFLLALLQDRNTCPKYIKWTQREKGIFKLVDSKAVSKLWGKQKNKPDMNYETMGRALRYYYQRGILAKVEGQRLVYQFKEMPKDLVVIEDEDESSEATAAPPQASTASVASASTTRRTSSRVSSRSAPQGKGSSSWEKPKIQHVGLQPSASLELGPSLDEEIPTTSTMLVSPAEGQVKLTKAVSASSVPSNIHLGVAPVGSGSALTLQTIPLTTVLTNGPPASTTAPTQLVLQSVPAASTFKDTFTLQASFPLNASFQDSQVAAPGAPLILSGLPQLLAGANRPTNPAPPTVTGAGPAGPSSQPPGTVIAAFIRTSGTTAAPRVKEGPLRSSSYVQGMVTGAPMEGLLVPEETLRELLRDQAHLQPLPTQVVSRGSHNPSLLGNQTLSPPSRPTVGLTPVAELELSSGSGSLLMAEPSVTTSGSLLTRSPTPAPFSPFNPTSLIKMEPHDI
Method in brief: as §1

ELK4 = biological target: T3, ELK4 (Homo sapiens, UniProt P28324-2 1-405); conditions: protein: recombinant; tags: N-terminal GST; dsDNA, one strand shown
T3 sequence: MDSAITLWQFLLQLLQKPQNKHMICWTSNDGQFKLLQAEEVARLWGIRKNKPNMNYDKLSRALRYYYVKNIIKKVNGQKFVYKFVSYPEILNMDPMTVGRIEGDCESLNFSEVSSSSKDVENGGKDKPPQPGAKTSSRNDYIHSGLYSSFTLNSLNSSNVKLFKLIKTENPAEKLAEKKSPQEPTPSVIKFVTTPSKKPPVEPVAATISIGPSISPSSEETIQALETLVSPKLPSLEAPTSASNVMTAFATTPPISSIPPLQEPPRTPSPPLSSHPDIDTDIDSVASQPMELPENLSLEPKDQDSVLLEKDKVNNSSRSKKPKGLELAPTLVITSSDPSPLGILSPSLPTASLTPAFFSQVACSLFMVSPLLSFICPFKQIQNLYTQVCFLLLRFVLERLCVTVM
Method in brief: as §1

ETV2 = biological target: T4, ETV2 (Homo sapiens, UniProt O00321 1-342); conditions: protein: recombinant; tags: N-terminal GST; dsDNA, one strand shown
T4 sequence: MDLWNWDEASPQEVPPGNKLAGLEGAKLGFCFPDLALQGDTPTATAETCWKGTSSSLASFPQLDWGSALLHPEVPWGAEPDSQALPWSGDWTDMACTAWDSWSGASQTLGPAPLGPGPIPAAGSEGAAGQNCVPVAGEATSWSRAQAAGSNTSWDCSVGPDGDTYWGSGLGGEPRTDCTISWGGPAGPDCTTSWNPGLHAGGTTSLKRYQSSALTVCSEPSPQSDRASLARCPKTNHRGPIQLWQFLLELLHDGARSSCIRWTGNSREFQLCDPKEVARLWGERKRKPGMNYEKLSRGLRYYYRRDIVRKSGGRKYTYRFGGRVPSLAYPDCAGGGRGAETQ
Method in brief: as §1

ELF3 = biological target: T5, ELF3 (Homo sapiens, UniProt P78545 1-371); conditions: protein: recombinant; tags: N-terminal GST; dsDNA, one strand shown
T5 sequence: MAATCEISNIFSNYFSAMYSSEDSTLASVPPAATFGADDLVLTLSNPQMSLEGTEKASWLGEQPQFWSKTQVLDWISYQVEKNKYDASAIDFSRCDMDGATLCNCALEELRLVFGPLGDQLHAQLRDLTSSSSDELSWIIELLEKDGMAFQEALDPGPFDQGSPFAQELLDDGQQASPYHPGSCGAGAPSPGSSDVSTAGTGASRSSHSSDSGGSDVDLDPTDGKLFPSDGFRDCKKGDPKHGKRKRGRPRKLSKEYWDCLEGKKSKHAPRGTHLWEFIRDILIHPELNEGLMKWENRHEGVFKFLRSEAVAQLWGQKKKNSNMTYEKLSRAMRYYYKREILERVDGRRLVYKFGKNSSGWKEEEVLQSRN
Method in brief: as §1

CRX = CRX (Homo sapiens, UniProt O43186 1-299); conditions: protein: recombinant; tags: N-terminal GST; dsDNA, one strand shown
Chain of CRX (O43186 whole entry): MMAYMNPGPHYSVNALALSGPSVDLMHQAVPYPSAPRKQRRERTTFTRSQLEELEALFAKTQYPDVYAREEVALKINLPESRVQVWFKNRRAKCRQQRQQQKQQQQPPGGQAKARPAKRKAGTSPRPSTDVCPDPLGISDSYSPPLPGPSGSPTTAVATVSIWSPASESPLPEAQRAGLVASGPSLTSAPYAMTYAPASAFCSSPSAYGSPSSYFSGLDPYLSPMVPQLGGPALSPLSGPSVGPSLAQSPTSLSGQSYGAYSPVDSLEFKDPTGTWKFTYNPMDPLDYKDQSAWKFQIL
Method in brief: as §1

ETV1 = ETV1 (Homo sapiens, UniProt P50549 1-477); conditions: protein: recombinant; tags: N-terminal GST; dsDNA, one strand shown
Chain of ETV1 (P50549 whole entry): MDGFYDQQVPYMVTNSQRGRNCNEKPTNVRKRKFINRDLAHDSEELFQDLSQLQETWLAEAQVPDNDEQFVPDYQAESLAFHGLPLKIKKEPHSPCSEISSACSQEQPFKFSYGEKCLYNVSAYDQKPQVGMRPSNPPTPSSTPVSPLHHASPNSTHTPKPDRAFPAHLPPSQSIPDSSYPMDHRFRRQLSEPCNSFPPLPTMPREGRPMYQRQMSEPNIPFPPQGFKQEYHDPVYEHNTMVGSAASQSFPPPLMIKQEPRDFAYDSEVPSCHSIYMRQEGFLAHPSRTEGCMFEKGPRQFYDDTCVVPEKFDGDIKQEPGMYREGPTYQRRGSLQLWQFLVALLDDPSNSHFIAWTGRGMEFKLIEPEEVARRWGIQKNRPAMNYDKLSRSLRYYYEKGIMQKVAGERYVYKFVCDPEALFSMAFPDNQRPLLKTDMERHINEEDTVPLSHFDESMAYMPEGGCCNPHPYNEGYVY
Method in brief: as §1

CATCCT
binding signal (FEV): 1.59 fold enrichment (6-mer frequency, TF over GST control)
binding signal (ETV5): 1.63 fold enrichment (6-mer frequency, TF over GST control)
binding signal (HSF1): 1.12 fold enrichment (6-mer frequency, TF over GST control)
binding signal (SPIC): 1.63 fold enrichment (6-mer frequency, TF over GST control)
binding signal (ELF4): 1.62 fold enrichment (6-mer frequency, TF over GST control)
binding signal (ELK4): 1.51 fold enrichment (6-mer frequency, TF over GST control)
binding signal (ETV2): 1.63 fold enrichment (6-mer frequency, TF over GST control)
binding signal (ELF3): 1.59 fold enrichment (6-mer frequency, TF over GST control)
binding signal (CRX): 1.21 fold enrichment (6-mer frequency, TF over GST control)
binding signal (ETV1): 1.55 fold enrichment (6-mer frequency, TF over GST control)
